Experimental data published in publication PMC5540273 (PLoS ONE, 2017).

Experiments:
Details in all cases: concentration: 1 μM,replicates: in singlicate; n = 1
WNK1 = tested on: WNK1
WNK2 = tested on: WNK2
WNK3 = tested on: WNK3
WNK4 = tested on: WNK4
YANK1 = tested on: T1, YANK1
T1 construct: gene STK32A

YANK2 = tested on: T2, YANK2
T2 construct: gene STK32B

YANK3 = tested on: T3, YANK3
T3 construct: gene STK32C

YES = tested on: T4, YES
T4 construct: gene YES1

YSK1 = tested on: T5, YSK1
T5 construct: gene STK25

YSK4 = tested on: T6, YSK4
T6 construct: gene MAP3K19
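Note: KINOMEscan kinase panel screen.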

Row | SMILES | %Inh (WNK1) | %Inh (WNK2) | %Inh (WNK3) | %Inh (WNK4) | %Inh (YANK1) | %Inh (YANK2) | %Inh (YANK3) | %Inh (YES) | %Inh (YSK1) | %Inh (YSK4)
1 | OCCn1cc(-c2cnc3nnn(Cc4ccc5ncccc5c4)c3n2)cn1 | 0% | 0% | 0% | 0% | 3% | 0% | 0% | 0% | 0% | 0%
2 | O=C(Nc1cccc(C(F)(F)F)c1)c1cccc(Oc2ccc3nccn3n2)c1 | 16% | 0% | 26% | 15% | 0% | 0% | 30% | 0% | 0% | 77%
3 | Cl.Cl.NC[C@H](CC1CCCCC1)NC(=O)c1ccc(-c2ccnc3[nH]ccc23)s1 [GSK1581428] | 0% | 0% | 0% | 7% | 68% | 43% | 35% | 5% | 0% | 99.7%
4 | CC(C)S(=O)(=O)N1CCN(Cc2ccc3c(c2)nc(NC(=O)c2ccsc2)n3C[C@H](O)c2ccccc2)CC1 [GW635815] | 3% | 0% | 18% | 0% | 1% | 0% | 5% | 86% | 0% | 90.6%
5 | C[C@@H]1CNc2c(sc3ccc4nc(-c5ccc(O)cc5)ccc4c23)C(=O)N1 | 0% | 2% | 0% | 11% | 0% | 9% | 1% | 0% | 0% | 46%
6 | CN1CCN(CCCNc2nccc(-c3c(-c4ccc(F)cc4)nn4cc(C(N)=O)ccc34)n2)CC1 [GW622475] | 9% | 8% | 20% | 14% | 20% | 17% | 16% | 24% | 22% | 14%
7 | C[C@@H](Oc1cc(-n2cnc3ccc(-c4ccncc4)cc32)sc1C(N)=O)c1ccccc1Cl [GSK483724] | 46% | 63% | 79% | 51% | 18% | 1% | 28% | 16% | 2% | 68%
8 | Cn1ccc2ncnc(Oc3ccc(NC(=O)Nc4cncc(C(F)(F)F)c4)c(Cl)c3)c21 | 0% | 0% | 0% | 0% | 0% | 2% | 25% | 0% | 0% | 17%
9 | CC(=O)c1c(-c2ccncc2)[nH]c(-c2ccncc2)c1C [GW493036] | 14% | 0% | 50% | 62% | 0% | 0% | 9% | 17% | 0% | 78%
10 | FC(F)(F)c1cc(Br)cc(Nc2nccc(-c3cnn4ncccc34)n2)c1 [GW810578] | 14% | 25% | 0% | 0% | 0% | 0% | 25% | 0% | 0% | 64%
11 | COc1ccc(Nc2nccc(N3CCC(NC(=O)c4cccc(C#N)c4)C3)n2)cc1 (centres unmarked) [GSK1379730] | 2% | 5% | 18% | 0% | 0% | 0% | 0% | 15% | 0% | 0%
12 | C[C@@H](Oc1cc(-n2cnc3cc(-c4ccncc4)ccc32)sc1C(N)=O)c1ccccc1Cl [GSK479719] | 32% | 76% | 90.2% | 2% | 7% | 0% | 26% | 44% | 0% | 97.5%
13 | COc1cc2nccc(Nc3ccc(Oc4ccccc4)cc3)c2cc1OC.Cl [GI261656] | 0% | 0% | 42% | 28% | 7% | 0% | 0% | 79% | 0% | 0%
14 | CC(C(=O)NC1CCN(c2ccnc(Nc3ccc(F)cc3)n2)C1)c1ccc(Cl)cc1 (centres unmarked) [GSK1379713] | 1% | 0% | 73% | 0% | 0% | 0% | 0% | 0% | 0% | 0%
15 | O=C(Nc1cccc(Oc2ccc3nccn3n2)c1)Nc1cccc(C(F)(F)F)c1 | 0% | 0% | 0% | 20% | 0% | 0% | 0% | 0% | 0% | 96.1%
16 | Cn1ccc2ncnc(Oc3ccc(NC(=O)Nc4cc(C(C)(C)C)on4)c(Cl)c3)c21 | 0% | 20% | 0% | 0% | 0% | 5% | 0% | 3% | 0% | 99.5%
17 | CC(=O)Nc1nc2cnc(Nc3cc(NC(=O)c4cccc(CC(C)(C)C#N)c4)ccc3C)nc2s1 | 0% | 47% | 0% | 26% | 1% | 12% | 9% | 17% | 0% | 40%
